High-throughput results as filed in PubChem BioAssay.
Shown are actives, neighbours in structure and some others; about 3.8% of the full set was active somewhere.
Calb biofilm kill: clotrimazole potentiators killing Candida biofilms, primary screen, with clotrimazole, Alamar Blue | C. albicans biofilm + clotrimazole | inhibition, % at 6 µM | 85,000 compounds, 0.14% hits;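 active = inhibition above 20%; inactive = inhibition below 20%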;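 also: preformed 24 hr biofilms exposed to compound for 48 hr; 0% = biofilm without compound and 100% = blank killed by clotrimazole plus chlorhexidine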
ERb coact inh: inhibitors of ERβ-SRC1 coactivator interaction, primary screen, biochemical, TR-FRET, ERβ LBD, SRC-1 peptide; 86,000 compounds, 1.3% hits; TR-FRET ER-beta LBD / SRC1-Cy5 peptide binding; receptor agonist-loaded with 1 µM estradiol; inhibition, % at 25.6 µM;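 active = compounds whose percent inhibition of the receptor-coactivator binding signal exceeds about 50% in the single-dose screen, limit read from the data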;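 also: 0% = receptor plus peptide wells without compound and 100% = peptide-only wells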
ERa SRC1 inh: ERα–SRC-1 coactivator interaction inhibitors, primary screen, biochemical, TR-FRET, ERα LBD, estradiol-bound | Estrogen receptor (Homo sapiens), P03372 | TR-FRET ER-alpha LBD / SRC-1 peptide | inhibition, % at 25.6 µM | 86,000 compounds, 1.7% hits | AID 629, 2007; in the data active = inhibition above about 50%;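 also: 0% = receptor plus peptide control and 100% = peptide only without receptor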
MT1-MMP txn act: MT1-MMP promoter reporter activation – cell-based, luciferase luminescence, primary screen; HT1080 MT1-MMP promoter luciferase reporter, overnight; stronger effect = higher value; activation factor at 10 µM; 86,000 compounds, 0.16% hits; AID 750, 2007;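 active = activation factor of at least 2 for MT1-MMP transcription at 10 µM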
Smad3 inh: Smad3/FoxH1 peptide binding inhibitors, primary screen, biochemical, TR-FRET | Mothers against decapentaplegic homolog 3 (Homo sapiens), P84022 | TR-FRET Smad3/Dy647-FoxH1 peptide binding, europium anti-His | inhibition, % at 25 µM | 88,000 compounds, 0.29% hits | AID 630, 2007;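 active = compounds that reduce the energy-transfer binding signal between the protein and its labelled peptide by more than half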;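 also: 0% = Smad3 plus labelled peptide maximal FRET and 100% = peptide-only background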
Target sequence (P84022 whole entry, looked up): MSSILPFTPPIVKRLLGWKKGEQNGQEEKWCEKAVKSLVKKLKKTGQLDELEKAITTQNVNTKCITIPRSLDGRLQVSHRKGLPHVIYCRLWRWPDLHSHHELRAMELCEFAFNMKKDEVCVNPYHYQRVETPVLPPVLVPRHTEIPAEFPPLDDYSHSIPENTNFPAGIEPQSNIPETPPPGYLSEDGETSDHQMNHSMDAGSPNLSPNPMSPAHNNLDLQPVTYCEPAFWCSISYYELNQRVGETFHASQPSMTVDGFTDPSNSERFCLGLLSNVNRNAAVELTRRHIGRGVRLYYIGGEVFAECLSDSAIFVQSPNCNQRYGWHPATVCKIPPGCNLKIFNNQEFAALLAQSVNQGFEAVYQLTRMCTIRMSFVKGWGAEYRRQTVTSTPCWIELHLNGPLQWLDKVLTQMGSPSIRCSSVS
ERa coact pot: enhancers of ERα–SRC-1 coactivator binding, primary screen, biochemical, TR-FRET, ERα LBD, low estradiol | Estrogen receptor (Homo sapiens), P03372 | TR-FRET ERalpha-LBD/SRC-Cy5 coactivator binding, 2 h; 100 = basal binding, no effect | coactivator binding (% of control), % at 25.6 µM | 86,000 compounds, 1.3% hits | AID 639, 2007; in the data active = activity above about 200%;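 also: binding measured in presence of low estradiol as agonist stimulus; 0% = peptide alone without receptor and 100% = receptor with peptide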
Numbers without * were called inactive; nt = no result given; [ ] = dose if it differs, or a comment.

SMILES | Calb biofilm kill | ERb coact inh | ERa SRC1 inh | MT1-MMP txn act | Smad3 inh | ERa coact pot
Cc1ccccc1CNc1nc(N)n(-c2ccccc2)n1 | 20* | -2 | -6 | 1.3 | 11 | 117
CCC(=O)Nc1cc(-c2nn(C)c(=O)c3ccccc23)ccc1OC | nt | nt | nt | 1.3 | nt | nt
O=C(NCc1ccco1)c1nn2c(C(F)(F)F)cc(-c3cccs3)nc2c1Br | -1 | 44 | 59* | nt | 0 | 157
CC(=O)Nc1ccc(N=Cc2nc(-c3ccc(C)cc3)oc2O)cc1 | 3 | 51* | 81* | 1.3 | 37 | 61
O=C(COC(=O)C(O)c1ccccc1)c1ccc2c(c1)OCCO2 (configuration not stated) | 5 | 4 | -18 | 1.4 | 7 | 421*
O=C(COC(=O)C1CCCCC1C(=O)N1CCc2ccccc21)NCc1ccco1 (configuration not stated) | -7 | 42 | 50*[fluorescence artefact?] | 1.1 | 10 | 83
N/C(CC/C(N)=N\O)=N\O | nt | nt | nt | nt | -12 | nt
CC(Oc1ccccc1F)C(=O)Nc1ccc2ccccc2c1 (configuration not stated) | 8 | -2 | -7 | 2* | -7 | 105
Clc1ccc(CSc2ncnc3c2ncn3[C@@H]2CCCCO2)cc1 | nt | nt | nt | nt | 0 | nt
Cc1c(-n2c(CN3C(=O)c4ccccc4C3=O)nc3ccccc3c2=O)c(=O)n(-c2ccccc2)n1C | 2 | 2 | -6 | 1 | -6 | 110
CN(C)c1ccc(/C=c2\sc3nc(-c4ccccc4)nn3c2=O)cc1 | 5 | 34 | 69*[fluorescence artefact?] | 1.1 | -3 | 52
CC1CCC(C(=O)O)([C@H](Br)C(=O)O)CC1 (some centres not stated) | nt | nt | nt | nt | 0 | nt
O=C(Nc1cc2nn(-c3ccccc3)nc2cc1Cl)c1ccco1 | -4 | 30 | 62*[fluorescence artefact?] | 1.6 | -6 | 100
COc1ccccc1N(C(C)=O)c1nc(C)cc(C)c1C#N | 4 | 2 | 2 | 1.3 | -5 | 107
CCCn1c(NCc2ccco2)nc2c1c(=O)n(C)c(=O)n2C | 8 | 53*[fluorescence artefact?] | 64*[fluorescence artefact?] | 1.2 | 7 | 96
C/C(=N\[N+](C)(C)C)c1ccc(C)c(C)c1 | nt | nt | nt | nt | -4 | nt
COc1ccc(-c2ccc(=O)n(CC(=O)NCc3ccco3)n2)cc1 | 0 | 9 | 10 | 1 | -8 | 106
Cc1c(C(=O)NCC(C)C)sc2nc(-c3ccc(F)cc3)cn12 | 10 | 3 | 4 | 1.2 | -3 | 109
CC(=O)Nc1ccccc1C=C1c2ccccc2-c2ccccc21 | nt | nt | nt | nt | 13 | nt
N#Cc1nc(-c2ccc(OCc3ccc(Cl)cc3)cc2)oc1NCc1cccnc1 | nt | 24 | 51* | 1.1 | -1 | 130
N#Cc1c(NC(=O)CSc2nnc(-c3ccco3)n2-c2ccccc2)sc2c1CCC2 | 5 | 38 | 44 | 1.1 | -2 | 61
Oc1ccc(CNc2ccccc2F)c2cccnc12 | -6 | 62*[fluorescence artefact?] | 20 | 1.1 | 15 | 91
N#Cc1c(SCC(=O)Nc2nccs2)nc2c(c1-c1ccco1)CCCC2 | 6 | 37 | 64* | 1.1 | 12 | 83
CCn1c(COc2ccc(C)cc2)nnc1SCc1nc2ccccc2[nH]1 | 3 | -15 | 1 | 1.1 | -16 | 86
Cc1nnc(Sc2nc(Sc3nnc(C)s3)nc(N3CCN(C)CC3)n2)s1 | 5 | 60*[fluorescence artefact?] | -14 | 0.1 | 3 | 111
SMILES | Calb biofilm kill | ERb coact inh | ERa SRC1 inh | MT1-MMP txn act | Smad3 inh | ERa coact pot
CCN1C(=S)SC(=O)C1=C1C=C(C)N(CCO)C(C)=C1 | 7 | -2 | -22 | 0.8 | 7 | 244*[fluorescence artefact?]
COc1ccc(Cn2cc3c(-c4ccc(F)cc4)nnc-3c3cc(OC)c(OC)cc32)cc1 | 2 | 34 | 49 | nt | 8 | 262*[fluorescence artefact?]
Cc1ccc(CNC(=O)[C@H](C)[C@H]2C[C@]2(C)[C@H](NC(=O)OCc2ccccc2)c2ccccc2)c(F)c1F | nt | nt | nt | 1.2 | nt | nt
COc1ccc(Br)cc1C(=O)Nc1cccc(-c2nnc(-c3ccco3)o2)c1 | 2 | 53*[fluorescence artefact?] | 69*[fluorescence artefact?] | 0.9 | -6 | 115
CC(C)(C)c1ccc(O)c(CN(Cc2cc(C(C)(C)C)ccc2O)c2ccccc2)c1 | nt | nt | nt | nt | 43 | nt
CC(C)(N)C(=O)N[C@@H]1C(=O)N2[C@H]1SC(C)(C)[C@H]2C(=O)O | nt | nt | nt | nt | 4 | nt
S=C1N[C@H](c2ccccc2)N[C@H](c2ccccc2)S1 | nt | nt | nt | nt | 17 | nt
O=C(Nc1nnc(C2CCCCC2)s1)c1ccc(Br)s1 | 4 | 52*[fluorescence artefact?] | 11 | 1.3 | -9 | 367*[fluorescence artefact?]
NNC(=O)[C@@H](O)[C@H](O)C(=O)NN | nt | nt | nt | nt | -8 | nt
Cc1cc(C)nc(SCNC(=O)c2ccc(Cl)cc2)n1 | 4 | -8 | 3 | 1.1 | 0 | 114
CCc1ccccc1NC(=O)CSc1nc2c(c(-c3ccco3)c1C#N)CCCC2 | -4 | 11 | 10 | 1.1 | -14 | 301*[fluorescence artefact?]
COc1ccc(C)cc1NC(=O)c1cc2cc3ccc(C)cc3nc2o1 | 7 | -20 | 40 | 1.2 | -2 | 209*
CC1CC(C(F)(F)F)n2nc(C(=O)O)cc2N1 (configuration not stated) | 2 | 34 | 9 | nt | -6 | 91
Nc1ccc2nc(-c3cc(Cl)c(N)c(Cl)c3)[nH]c2c1 | 7 | 47 | 95*[fluorescence artefact?] | 1.8 | 22 | 4
c1ccc(COc2ccc(OCCCN3CCCCC3)cc2)cc1 | -1 | -3 | 63*[fluorescence artefact?] | 1.1 | 13 | 91
CC1(C)Cc2c(c(-c3ccco3)[nH]c(=O)c2C#N)CS1 | 6 | 62*[fluorescence artefact?] | -12 | 1 | -29 | 112
COCCCNC(=O)c1ccc2c(=O)n(Cc3ccc4c(c3)OCO4)c(=S)[nH]c2c1 | 14 | 47 | 58* | 1.1 | 6 | 121
CCCCCCN1CC(O)=C(c2nc3ccccc3[nH]2)C1=N | 5 | 46 | 61*[fluorescence artefact?] | 1.2 | 2 | 244*[fluorescence artefact?]
CC(C)Cn1c(N)c(C(=O)NCC2CCCO2)c2nc3ccccc3nc21 (configuration not stated) | nt | -4 | 4 | 1 | 7 | 56
O=C(O)/C(=C\c1ccccc1)Cc1ccccc1 | nt | nt | nt | nt | 14 | nt
O=C1NC(c2cccs2)Nc2sc3c(c21)CCCC3 (configuration not stated) | 1 | 15 | -2 | 1.6 | 4 | 98
O=C(O)CCNc1ncnc2nc[nH]c12 | nt | nt | nt | nt | 8 | nt
CCCCOC(=O)/C(=C\c1ccc([N+](=O)[O-])o1)NC(=O)c1ccccc1 | 5 | -14 | -30 | 1.1 | 14 | 86
O=C(O)CN1C(=O)O[C@@H](c2ccccc2)C1=O | nt | nt | nt | nt | -3 | nt
